Inconclusive results are not listed. Unmarked numbers belong to inactive results. Activity calls are given as the source filed them. Calls follow the shape of the dose curve; as a rule, active = well fitted curve in the direction sought with a large enough effect; inconclusive = small, poorly fitted or top-dose-only effect, or another doubt; inactive = no such curve, though single readings can be large; an effect the other way counts as inactive or inconclusive.

Experiment [1] relates to HaCat. As to the kind of experiment: Cytotoxic Profiling of Annotated Libraries Using Quantitative High-Throughput Screening (AID 1296008). Also: nearly all actives have a fitted effect of over 60% in size. Also: potency is read from the fitted curve at half-maximal effect. As to max response: % is scaled to controls: 0 for no effect and ±100 for the full control effect. Particulars: Five cell lines viability, CellTiter-Glo ATP luminescence, 48-72 h; max response: active compounds read low. In a few lines:
(§1)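 Compounds were pin-transferred onto cells and incubated 48 or 72 hr at 37 degree Celsius, 95% humidity. CellTiter-Glo was added, plates sat 10 min at room temperature, then ATP-coupled luminescence was imaged as the viability read-out.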
Background: In ATP-based viability assays light output follows the ATP content of the culture.

In a further experiment the test system is KB-3-1. Described as above. Particulars: Five cell lines viability, CellTiter-Glo ATP luminescence, 48-72 h; max response: active compounds read low. The gist of the method:
as §1

In a further experiment the test system is C33A. The experiment can be described thus: Primary qHTS to identify gynecologic anti-cancer compounds using libraries of approved drugs and bioactive compounds (AID 1345084). Also: nearly all actives have a fitted effect of over 55% in size. Also: potency is read from the fitted curve at half-maximal effect. As to activity change, negative = cytotoxicity: % is scaled to controls: 0 for no effect and ±100 for the full control effect. The settings on record: Gynecologic cancer cell panel viability, ATPlite luminescence, 48 h; series mostly up to 57.5 µM. In a few lines:
(§2)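 Cell viability after 48 h drug treatment, ATPlite luminescence readout; five doses.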
In general terms: qHTS replaces the single test concentration by a dilution series.

The next experiment deals with CAOV3. Described as above. The settings on record: Gynecologic cancer cell panel viability, ATPlite luminescence, 48 h; series mostly up to 57.5 µM. In a few lines: as §2
The subject of the next experiment is CASKI. The description is as above. The settings on record: Gynecologic cancer cell panel viability, ATPlite luminescence, 48 h; series mostly up to 57.5 µM. The gist of the method:
as §2

The next experiment deals with Es-2. Described as above. The settings on record: Gynecologic cancer cell panel viability, ATPlite luminescence, 48 h; series mostly up to 57.5 µM. In a few lines: as §2
The next experiment concerns HeLa. The description is as above. Particulars: Gynecologic cancer cell panel viability, ATPlite luminescence, 48 h; series mostly up to 57.5 µM. The gist of the method: as §2
Another experiment concerns Hek293T. The description is as above. The settings on record: Gynecologic cancer cell panel viability, ATPlite luminescence, 48 h, control line for the selectivity index; series mostly up to 57.5 µM. In a few lines: as §2
The next experiment deals with JEG-3. The description is as above. Particulars: Gynecologic cancer cell panel viability, ATPlite luminescence, 48 h; series mostly up to 57.5 µM. The gist of the method:
as §2

For the next experiment, the system named is OV90. The description is as above. The settings on record: Gynecologic cancer cell panel viability, ATPlite luminescence, 48 h; series mostly up to 57.5 µM. The gist of the method:
as §2

In the next experiment the test system is PA-1. The experiment is described as above. The settings on record: Gynecologic cancer cell panel viability, ATPlite luminescence, 48 h; series mostly up to 57.5 µM. The gist of the method: as §2
The subject of experiment [2] is NIH3T3. The experiment can be described thus: Cytotoxic Profiling of Annotated Libraries Using Quantitative High-Throughput Screening (AID 1296008). Also: nearly all actives have a fitted effect of over 60% in size. Also: potency is read from the fitted curve at half-maximal effect. As to max response: % is scaled to controls: 0 for no effect and ±100 for the full control effect. Particulars: Five cell lines viability, CellTiter-Glo ATP luminescence, 48-72 h; max response: active compounds read low. The gist of the method:
as §1

Experiment [3] deals with HACAT. The experiment can be described thus: qHTS assay to identify novel small-molecules to repurpose for Merkel cell carcinoma treatment (AID 1296009). Also: nearly all actives have a fitted effect of over 60% in size. Particulars: MCC and control cell lines, CellTiter-Glo viability, 72 h; at 44.8 µM (top of the series) unless noted. The gist of the method:
(§3)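 Viability readout: ATP luminescence (CellTiter-Glo) after 72 hr drug exposure at 37 degree celsius. Dose-response format was 8 points for NPC and 11 points for MIPE; data normalized to in-plate controls.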

The subject of experiment [4] is NIH3T3. The description is as above. Particulars: MCC and control cell lines, CellTiter-Glo viability, 72 h; series mostly up to 44.8 µM. The gist of the method:
as §3

Take `CC(C)(N)c1ncc(-c2ccc(OC(F)(F)F)cc2)[nH]1`: the values for the max response in the experiment with HaCat [1] and in the experiment with KB-3-1 were -18.6% and -11.1%, respectively. Also, the Potency result in the experiment with C33A, with CAOV3, in the experiment with CASKI, with Es-2, with HeLa and in the experiment on Hek293T was “inactive” each time. Moreover, the Potency entry with JEG-3, with OV90 and in the experiment with PA-1 was “inactive” in each case.

As to `C/C=C/C=C/c1cc2c(C=O)c(O)c(CC=C(C)C)cc2o1`, the call in the experiment on HaCat [1] and with HACAT [3] was inactive. In addition, the max response in the experiment with NIH3T3 [2] is 1.86%. In addition, the Potency entry in the experiment on C33A, in the experiment on CAOV3, in the experiment on CASKI, with Es-2, with HeLa and in the experiment on Hek293T was “inactive” throughout. Besides, the Potency entry in the experiment with JEG-3, in the experiment with OV90 and in the experiment with PA-1 was “inactive” throughout.

On to `C/C=C(/C)C(=O)OC1CC(C)(C)CC2C3=CCC4C5(C)CCC(O[C@@H]6O[C@H](C(=O)O)[C@@H](O)[C@H](O)[C@H]6O[C@@H]6O[C@H](CO)[C@H](O)[C@H](O[C@@H]7OC[C@H](O)[C@H](O)[C@H]7O[C@@H]7O[C@H](CO)[C@@H](O)[C@H](O)[C@H]7O)[C@H]6O)C(C)(C)C5CCC4(C)C3(C)C(O)C(O)C12CO` (stereo partly specified), for which the max response was -10.3% with HaCat [1] and -3.03% in the experiment on KB-3-1. Further, the activity change, negative = cytotoxicity in the experiment on CAOV3 is -23.4% [at 6.55 µM]; in the experiment with CASKI it was -3.66% [at 6.55 µM]; with Es-2, -27.7% [at 6.55 µM]; in the experiment on HeLa, -5.95% [at 6.55 µM]; in the experiment with JEG-3, -6.95% [at 6.55 µM].

Turning to `C=C1CC[C@@H]2[C@](C)(CO)[C@H](O)CC[C@@]2(C)[C@@H]1/C=C/C1=CCOC1=O`, the molecule was called inactive with HaCat [1] and with HACAT [3]. Further, the max response in the experiment with NIH3T3 [2] is -1.38%. The Potency result in the experiment with C33A, in the experiment on CAOV3, with CASKI, in the experiment on Es-2, in the experiment on HeLa and in the experiment with Hek293T was “inactive” in each case. For the same molecule, the Potency entry with JEG-3, in the experiment on OV90 and with PA-1 was “inactive” each time.

On to `C[C@H]1CC[C@@]2(OC1)O[C@H]1CC3[C@@H]4CC[C@@H]5C[C@@H](O[C@@H]6O[C@H](CO)[C@@H](O[C@@H]7O[C@H](CO[C@@H]8OC[C@@H](O)[C@H](O)[C@H]8O)[C@@H](O[C@@H]8O[C@H](CO)[C@H](O)[C@H](O)[C@H]8O)[C@H](O)[C@H]7O)[C@H](O)[C@H]6O)CC[C@]5(C)C4CC[C@]3(C)[C@H]1[C@@H]2C` (stereo partly specified), for which the max response with HaCat [1] is -10.6%. Also, the molecule was classed as inactive in the experiment on KB-3-1. The activity change, negative = cytotoxicity with C33A is -0.589% [at 11.6 µM]; with CAOV3 it was 0.154% [at 11.6 µM]; in the experiment on CASKI it was -0.139% [at 11.6 µM]; in the experiment on Es-2, -0.634% [at 11.6 µM]; in the experiment with HeLa it was 17.3% [at 11.6 µM]; with Hek293T, -0.448% [at 11.6 µM]. The activity change, negative = cytotoxicity in the experiment with JEG-3 is -1.5% [at 11.6 µM]; in the experiment on OV90, -9.4% [at 11.6 µM]; in the experiment on PA-1 it was -0.202% [at 11.6 µM].

As to `Cn1ncnc1[C@H]1c2n[nH]c(=O)c3cc(F)cc(c23)N[C@@H]1c1ccc(F)cc1`, the Potency was 3.17 µM (active) in the experiment on HaCat [1] and 1 µM (active) with PA-1. In the experiment on KB-3-1, the max response is -8.81%. Moreover, the Potency result with C33A, with CAOV3, in the experiment with HeLa, in the experiment with Hek293T and in the experiment on OV90 was “inactive” each time.

As to `COc1cc2ncc(-c3ccccc3)nc2cc1OC`, the molecule was classed as inactive with HaCat [1], with NIH3T3 [2] and with HACAT [3]. The Potency entry in the experiment on NIH3T3 [4], in the experiment on C33A, in the experiment with CAOV3, in the experiment with CASKI, with Es-2 and in the experiment on Hek293T was “inactive” each time. Besides, the Potency result in the experiment with JEG-3 and with OV90 was “inactive” throughout. Besides, the Potency in the experiment on HeLa is 3.55 µM (active).

Turning to `Cc1cc(C)nc(SCC(=O)Nc2ncc(Cc3cccc4ccccc34)s2)n1`, the call with HaCat [1] and in the experiment on HACAT [3] was inactive. Further, in the experiment on NIH3T3 [2], the max response is -0.172%. Moreover, the Potency result in the experiment with C33A, in the experiment with CAOV3, in the experiment with CASKI, in the experiment on Es-2, with HeLa and in the experiment on Hek293T was “inactive” each time. The Potency result with JEG-3, in the experiment on OV90 and with PA-1 was “inactive” throughout.

For `O=C(Nc1ccccc1)N1CCN(c2nc(-c3ccccc3)ns2)CC1`, the result in the experiment with HaCat [1] and in the experiment on HACAT [3] was inactive. The max response in the experiment with NIH3T3 [2] is -11.1%. The Potency result in the experiment with C33A, in the experiment on CAOV3, in the experiment with CASKI, in the experiment on Es-2, in the experiment with HeLa and with Hek293T was “inactive” throughout. For the same molecule, the Potency result with JEG-3 and in the experiment with OV90 was “inactive” in each case.

Turning to `N#Cc1ccc(-c2ccc(S(=O)(=O)Nc3cccc(N)n3)cc2)cc1`, the outcome in the experiment on HaCat [1] and in the experiment with HACAT [3] was inactive. Besides, in the experiment with NIH3T3 [2], the max response was -2.42%. Also, the Potency entry in the experiment on C33A, with CASKI, with Es-2, in the experiment on HeLa, with JEG-3 and in the experiment with OV90 was “inactive” throughout. In addition, the Potency result with PA-1 was “inactive”.

As to `O=c1[nH]c2cccc(N3CCN(Cc4ccc(-c5ccccc5)cc4)CC3)c2o1`, the max response was -18.1% with HaCat [1] and -24.1% with KB-3-1. For the same molecule, the Potency entry with C33A, in the experiment with CASKI, in the experiment on Es-2, with HeLa, in the experiment with Hek293T and with JEG-3 was “inactive” in each case. For the same molecule, the Potency result in the experiment with OV90 and in the experiment with PA-1 was “inactive” throughout.

Consider `O=C(Nc1cc(C(F)(F)F)cc(C(F)(F)F)c1)c1cnc(Cl)nc1C(F)(F)F`, for which the molecule was classed as inactive in the experiment with HaCat [1] and in the experiment with HACAT [3]. Further, the max response in the experiment with NIH3T3 [2] is -1.85%. Moreover, the Potency result in the experiment on C33A, in the experiment with CAOV3, in the experiment with CASKI, in the experiment with Es-2, in the experiment on HeLa and in the experiment with Hek293T was “inactive” throughout. Also, the Potency result in the experiment with JEG-3, in the experiment on OV90 and with PA-1 was “inactive” each time.

`CC#C[C@@H](CC(=O)O)c1ccc(OCc2cccc(-c3ccc(C(F)(F)F)cc3)c2)cc1`: the max response was -75.8% with HaCat [1] and -14.7% in the experiment on KB-3-1. For the same molecule, the Potency entry in the experiment on C33A, with CAOV3, with CASKI, with Hek293T, with JEG-3 and in the experiment on OV90 was “inactive” throughout.

Take `CCNc1nc(Nc2cc(F)c(C(=O)N3CCOCC3)cc2OC)ncc1C(F)(F)F`: the max response in the experiment on HaCat [1] was 1.43%; with NIH3T3 [2], -2.73%. In addition, the Potency result in the experiment with C33A, in the experiment on CAOV3, in the experiment with CASKI, with Es-2, in the experiment with HeLa and in the experiment on Hek293T was “inactive” each time. For the same molecule, the Potency entry in the experiment with JEG-3 and in the experiment on OV90 was “inactive” throughout.
